Data taken from ChEMBL document CHEMBL2218924, “A broad activity screen in support of a chemogenomic map for kinase signalling research and drug discovery” (Biochem J, 2013).

What follows are compounds tested against Serine/threonine-protein kinase PAK 2 (Homo sapiens) (UniProt Q13177). Details: at 10 µM.
Sequence of Serine/threonine-protein kinase PAK 2 (Homo sapiens) (Q13177 whole entry): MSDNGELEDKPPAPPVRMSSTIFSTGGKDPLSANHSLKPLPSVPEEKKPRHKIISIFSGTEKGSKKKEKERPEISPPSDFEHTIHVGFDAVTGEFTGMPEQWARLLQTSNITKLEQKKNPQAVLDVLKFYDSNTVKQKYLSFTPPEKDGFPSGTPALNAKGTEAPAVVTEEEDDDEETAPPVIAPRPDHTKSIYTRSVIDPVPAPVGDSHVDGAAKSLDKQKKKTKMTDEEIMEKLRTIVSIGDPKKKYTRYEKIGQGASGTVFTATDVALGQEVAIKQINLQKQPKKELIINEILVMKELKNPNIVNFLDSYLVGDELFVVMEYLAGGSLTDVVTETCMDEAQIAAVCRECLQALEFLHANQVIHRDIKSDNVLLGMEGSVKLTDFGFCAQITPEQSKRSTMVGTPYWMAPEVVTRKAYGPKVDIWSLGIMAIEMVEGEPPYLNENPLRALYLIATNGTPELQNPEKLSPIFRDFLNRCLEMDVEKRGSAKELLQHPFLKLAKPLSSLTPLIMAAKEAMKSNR

Compound	residual activity
O=C(c1cc2cc(O)ccc2[nH]1)c1cc2cc(O)ccc2[nH]1	83%
O=C1C(Cl)=C(N2C(=O)CCC2=O)C(=O)c2ccccc21	98%
CCCCc1c(-c2ccc(OC)cc2)[nH]c2nccnc12	103%
CSc1nc(-c2ccc(F)cc2)c(-c2ccnc(NC(C)c3ccccc3)c2)[nH]1 (stereo unspecified)	87%
CN([C@@H](Cc1ccc(OS(=O)(=O)c2cccc3cnccc23)cc1)C(=O)N1CCN(c2ccccc2)CC1)S(=O)(=O)c1cccc2cnccc12	98%
Cn1sc(=O)n(Cc2ccccc2)c1=O	91%
N#C/C(=C\c1ccc(O)c(O)c1)C(=O)NCc1ccccc1	85%
CC(C)N(CCC(=O)c1ccc2ccccc2c1)Cc1ccccc1	81%
O=C1Nc2ccc(Cl)cc2/C1=C/c1cc(Cl)c(O)c(Cl)c1	75%
O=C1NC(=O)C(c2cn(CCCO)c3ncccc23)=C1c1cnccn1	99%
O=C1NC(=O)C(c2cn(CCCn3ccnc3)c3ccccc23)=C1Nc1ccccc1	67%
